Measurements as given in PubChem BioAssay AID686979 (National Center for Advancing Translational Sciences (NCATS), 2013).
Screen size: about 420,000 compounds; about 50,000 (12%) were called active. About 26% were inconclusive and are not listed. What follows is part of a selection rich in actives, with near analogues and random picks from the rest. Unmarked numbers belong to inactive results. The call rests on the fitted dose curve; in most records, active means well fitted inhibition curve with a large enough effect; inconclusive means small, poorly fitted or top-dose-only effect; inactive means flat fitted curve, though single readings scatter. *1 amine or outer side, *2 acyl side, *3 side chain or, on linkers, in order; H or OH if unused. Where a SMILES comes first, the peptide text is derived from it. Bridges are numbered along the chain shown (N, C = ends). [ ]: non-standard residue; d: D form. The star is where a group is joined. X12 = NC1=N[C@@H]([C@H](N[*:1])C(=O)[*:2])C[C@H](O)N1; ΔAla(Z-3-ureido) = NC(=O)N/C=C(\N)C(=O)O; β3hOrn = NCCC[C@H](N)CC(=O)*; Dap = NC[C@H](N)C(=O)O

Experiment: qHTS for Inhibitors of human tyrosyl-DNA phosphodiesterase 1 (TDP1): qHTS in cells in presence of CPT; further: nearly all actives have a fitted effect of over 55% in size
Settings: chicken DT40 Tdp1-/-;hTDP1 cells + 20 nM CPT, ATP luminescence, 48 h; series mostly up to 46.2 µM; activity change, negative = growth inhibition: at the top concentration
How it was run: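 Chicken DT40 Tdp1-/- cells complemented with human TDP1, 400 cells/well, exposed to compounds plus 20 nM camptothecin for at least 48 h at 37 C; viability read as ATP content by CellTiter-Glo luminescence.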
On the % scale 0 is the no-effect control and ±100 the full control effect; potency means the concentration at half of the fitted maximal effect.

| Structure (SMILES) | activity change, negative = growth inhibition [%] | Potency |
| --- | --- | --- |
| Cc1nn(Cc2ccccc2)c(C)c1CNC(=O)c1ccc(F)c(S(=O)(=O)N2CCOCC2)c1 | -13.2 |  |
| COc1ccccc1CNC(=O)c1cc(-c2cc(Cl)ccc2C)n[nH]1 |  | 16.4 µM (active) |
| CCc1ccc(CNC(=O)c2cc3cc4ccc(OC)cc4nc3o2)cc1 | 1.41 |  |
| O=C(c1cc(C(F)(F)F)cc(C(F)(F)F)c1)N1CCC[C@@]2(CCN(c3ccccn3)C2)C1 |  | 16.4 µM (active) |
| CCC1CCCCN1S(=O)(=O)c1ccc(NC(=O)c2cc(=O)c3ccccc3o2)cc1 (stereo unspecified) |  | 3.26 µM (active) |
| O=C(c1cccs1)n1nc(NCc2ccccc2)nc1NCc1ccccc1 | -2.83 |  |
| CC1(C)Cc2ccccc2-c2nnc(-c3cccc(O)c3)n21 | -0.381 |  |
| COC(=O)c1sc(N2CCN(Cc3ccccc3)CC2)nc1N | 1.92 |  |
| COc1ccc(/C=N/Nc2nc(-c3ccc(C)cc3)c(C#N)c(=O)[nH]2)cc1 | -1.12 |  |
| Cc1nc(-c2ccc(F)cc2)c(CC(=O)Nc2cccc(S(=O)(=O)N3CCOCC3)c2)s1 | -26.3 |  |
| NCCC[C@H](N)CC(=O)N[C@H]1CNC(=O)[C@H]([C@H]2C[C@H](O)NC(N)=N2)NC(=O)/C(=C/NC(N)=O)NC(=O)[C@H](CO)NC(=O)[C@H](CO)NC1=O (β3hOrn-[Dap]SS[ΔAla(Z-3-ureido)][X12]; lactam 1-C) | -9.6 |  |
| O=S(=O)(c1ccc(F)cc1)N1CC=C(c2ccccc2)CC1 | -1.63 |  |
| COc1ccccc1C(=O)NCc1nnc(SC(C)C(=O)Nc2nccs2)n1C (stereo unspecified) | -3.89 |  |
| COCCn1c(SCC(=O)Nc2ccc(F)cc2F)nc2c(c1=O)SCC2 | -8.27 |  |
| CCOC(=O)c1c(NC(=O)CNC2CCCc3ccccc32)sc(C(N)=O)c1C (stereo unspecified) |  | 23.1 µM (active) |
| CCN1C(=NCc2ccc(OC)cc2)N[C@@H](CCc2ccccc2)[C@H](C(=O)NCc2ccc(OC)cc2)[C@H]1C |  | 18.4 µM (active) |
| O=C(NCc1cccnc1)c1ccccc1NC(=O)c1c(F)cccc1F | -10.2 |  |
| O=C(Cn1cnc2c(oc3ccccc32)c1=O)Nc1ccc(OC(F)(F)F)cc1 | -14.7 |  |
| CC(C)OC(=O)CN1C(=O)c2ccccc2C1=O | -3.69 |  |
| Cn1nccc1C(=O)NCC1CCC2(CCN(Cc3c(O)ccc4ccccc34)CC2)O1 (stereo unspecified) | -24.3 |  |
| COC1=CCC2([N+](=O)[O-])CN(CC(=O)O)CC1([N+](=O)[O-])C2 (stereo unspecified) |  | inactive |
| CN(Cc1ccccc1)c1ncnc2onc(-c3ccc(F)cc3)c12 |  | 23.1 µM (active) |
| CC1CCc2sc(C(=O)N/N=C/C3CCCCC3)cc2C1 (stereo unspecified) | 8.96 |  |
| CCCS(=O)(=O)N1CCN=C1SCc1cccc(F)c1 | -23.1 |  |

| Structure (SMILES) | activity change, negative = growth inhibition [%] | Potency |
| --- | --- | --- |
| Cc1ccc(C)c(NC(=O)CCC(=O)N/N=C2/CC(=O)CC(C)(C)C2)c1 | -5.64 |  |
| Cc1cccc(N2O[C@H]3C=CC2CCCC3)n1 | 2.68 |  |
| O=C(O)CCCN1C(=O)c2ccccc2Sc2ncccc21 | -9.84 |  |
| O=C(c1cc(COc2c(F)cccc2F)on1)N1CCSCC1 | -14.8 |  |
| CC(=O)Nc1ccc(S(=O)(=O)Nc2cccc(NC(=O)C(C)(C)C)c2)cc1 | -20.3 |  |
| O=C(CNS(=O)(=O)c1cccc(C(F)(F)F)c1)Nc1ccccc1F | -25 |  |
| CCc1nc2nc(C)c(NS(=O)(=O)c3ccc4c(c3)CCCC4)c(=O)n2[nH]1 | -0.594 |  |
| Cc1ccc(C(=O)NNC(=O)CSc2nnc3ccccn23)cc1 | 1.45 |  |
| Cc1ccc(-c2nc(CS(=O)(=O)CC(=O)NCc3ccc4c(c3)OCO4)c(C)o2)cc1 | 2.22 |  |
| CCOc1ccc2c(c1)c(=O)c(S(=O)(=O)c1ccc(C)cc1)cn2CC |  | 18.4 µM (active) |
| COCCC(=O)N1CCC(Oc2ccc(C(=O)NCc3ccon3)cc2)CC1 | 4.81 |  |
| O=c1[nH]c2cccnc2n1-c1ccc([N+](=O)[O-])cc1 | -6.6 |  |
| CCOC(=O)c1c(NC(=O)c2ccc(Br)o2)sc2c1CCCC2 | -18.8 |  |
| Cc1ccc(N(C)C(=O)C2CCN(S(=O)(=O)c3ccc4c(c3)CCCN4C(=O)C3CCC3)CC2)cc1 |  | 23.1 µM (active) |
| CN(C)C(=O)c1ccc(NC(=O)COC(=O)c2cc3c(s2)CCCCC3)cc1 | -13.4 |  |
| COCCN1CCN(C(=O)c2cc(COc3ccc(F)cc3Cl)on2)CC1 | -26.5 |  |
| CC(C)(C)OC(=O)NNc1c2ccccc2nc2ccccc12 |  | 16.4 µM (active) |
| O=C(Nc1nncs1)c1cccc(S(=O)(=O)N2CCCCC2)c1 | -15.7 |  |
| O=C(COC(=O)CCCSc1nc2ccccc2[nH]1)Nc1ccc(Oc2ccccc2)cc1 | -13 |  |
| O=C(NCCCn1ccnc1)Nc1ccc(Cl)cc1Cl | -17.8 |  |
| Nc1ccc(-c2nnc(-c3ccccc3)o2)cc1 | 3.39 |  |
| O=C(O)Cc1ccc(NC(=O)Nc2cccc3ccccc23)cc1 | 3.51 |  |
| CN(CC(=O)O)S(=O)(=O)c1ccc2oc3ccccc3c2c1 | 6.87 |  |
| Cc1cc(NC(=O)CSc2nnnn2-c2ccc(F)cc2)no1 | -0.0128 |  |

| Structure (SMILES) | activity change, negative = growth inhibition [%] | Potency |
| --- | --- | --- |
| COc1ccc(S(=O)(=O)NCC(c2ccc(N(C)C)cc2)N2CCCC2)cc1 (stereo unspecified) | -7.81 |  |
| COc1ccc(N(CC(=O)N/N=C/c2cccc3c2OCCO3)S(=O)(=O)c2ccc(NC(C)=O)cc2)cc1 | 1.44 |  |
| FC(F)Oc1ccccc1C1CC(c2ccc(Br)s2)Nc2ncnn21 (stereo unspecified) |  | 11.6 µM (active) |
| CC(C)Oc1ccc(/C=N/NC(=O)c2nnn(-c3nonc3N)c2CN(C)C2CCCCC2)cc1 | -4.96 |  |
| COc1ccc2oc(=O)c(C(=O)NCc3ccccn3)cc2c1 | 2.36 |  |
| CC1(C(=O)NS(=O)(=O)c2ccc(Cl)cc2)CCN1C(=O)CC1CCCC1 (stereo unspecified) | -21.5 |  |
| Cc1cc(=O)n2nc(N3CCCC(C(=O)NCc4ccc(Cl)cc4)C3)sc2n1 (stereo unspecified) | -8.25 |  |
| O=C(COC(=O)c1ccc(N2CCCC2=O)cc1)c1ccc(OC(F)F)cc1 | -3.15 |  |
| O=C(CCn1nnc2ccccc21)OCC(=O)c1ccc([N+](=O)[O-])cc1 | -22.6 |  |
| CSc1nc(O)c(Cc2ccccc2)c(=O)[nH]1 | -2.58 |  |
| O=C1Nc2cc(Cl)c(Cl)cc2N(O)N1c1cc(Cl)cc(Cl)c1 | -23 |  |
| CSCCC(NC(=O)COc1ccccc1)C(=O)N1CCN(c2cccc(C(F)(F)F)c2)CC1 (stereo unspecified) |  | 16.4 µM (active) |
| CCOC(=O)c1ccc(NC(=O)Cn2cnc3cc(C)c(C)cc32)cc1 |  | 1.16 µM (active) |
| CCCc1cc(=O)[nH]c(SCC(=O)Nc2sc3c(c2C#N)CCCC3)n1 | -9.05 |  |
| NC(=O)COC(=O)c1sc2cc(F)ccc2c1Cl | 1.25 |  |
| O=C(CCn1c(SCC(=O)c2ccccc2)nc2ccccc2c1=O)NCc1ccc(F)cc1 | -4.07 |  |
| COc1ccccc1CNC(=O)CCn1c(=O)sc2ccccc21 | -4.97 |  |
| Cc1cc(Br)ccc1NC(=O)c1sc2ncn(CC(=O)N3CCN(c4ccccn4)CC3)c(=O)c2c1C | -23.7 |  |
| CCc1cc(-c2nnn(CCC3COCCO3)c2CC)ccc1-c1cn(Cc2ccc3ccccc3c2)nn1 (stereo unspecified) |  | 5.8 µM (active) |
| O=C(CCSCc1cccc(F)c1)NCc1ccccc1 | -26.1 |  |
| CC(C)(C)C1CCC(NC(=O)c2cnn3c2NC(=C2CC2)C=C3C(F)F)CC1 (stereo unspecified) |  | 10 µM (active) |
| COc1ccc(-c2nn3c(-c4ccc(OC)cc4)nnc3c3ccccc23)cc1 | -23.6 |  |
| O=C(O)c1ccccc1C(=O)Nc1nc(-c2ccccc2)cs1 | 1.16 |  |
